The campaign covered roughly 330,000 compounds. About 1,900 (0.58%) were called active. About 4% were inconclusive and are not listed. These entries were drawn from the full list. Potency and affinity values are given separately. Unmarked numbers belong to inactive results. Rule as the data show it: inconclusive = inhibition above about 70% without an active follow-up result; inactive = below that.

What is called inhibition is the drop in the measured response relative to a control, in per cent.

The test in a line: M. tuberculosis growth inhibition, HTS (AID 449762).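 Also: bacterial growth assessed after seven days of incubation.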 The conditions noted are these: M. tuberculosis H37Rv growth inhibition, 7H9 media; at 25 µM; hits give high values.
With `Cc1ccccc1-n1c(-c2ccoc2)nc2ccccc2c1=O`, the inhibition was 13.6%.

On to `O=C(CCN1CCN(c2ccccc2F)CC1)Nc1ccc(F)cc1`, for which the inhibition is -1.83%.

Take `S=c1[nH]nc(C2CCCCC2)n1/N=C/C=C/c1ccccc1`: the inhibition was 0.75%.

With `Cc1cc(C(=O)OCC(=O)N2CCc3ccccc32)c(C)o1`, the inhibition was 0.97%.

As for `CC(C)(C)c1ccc(OCCC(=O)OCC(=O)NC2CC2)cc1`, the inhibition was -4.78%.

For the compound `Cc1ccc(OCCC(=O)OCC(=O)NC(=O)NC2CCCC2)cc1`, the inhibition was 6.88%.

In the case of `Cc1cc(=O)oc2c(C)c(OC(C)C(=O)NCC(O)c3ccccc3)ccc12` (stereo unspecified), the inhibition is 0.93%.

As for `C[C@H](CO)N1C[C@H](C)[C@@H](CN(C)S(=O)(=O)c2ccc(F)cc2)Oc2c(NC(=O)NC3CCCCC3)cccc2C1=O`, the inhibition is 6.78%.

As for `CCOC(=O)C1CCCN(C2CCN(Cc3nc(-c4ccccc4)no3)CC2)C1` (stereo unspecified), the inhibition was -1.09%.

In the case of `Cc1c(Nc2cc(=O)oc3ccccc23)c(=O)n(-c2ccccc2)n1C`, the inhibition is -1.53%.

In the case of `CCCc1ccc(S(=O)(=O)NCCc2ccncc2)cc1`, the inhibition was 2.76%.

On to `CCCCc1ccc(S(=O)(=O)NCCc2ccncc2)cc1`, for which the inhibition was 21.7%.

As for `CCC(C(=O)Nc1cccc(S(=O)(=O)N(C)c2ccccc2)c1)c1ccccc1` (stereo unspecified), the inhibition was -1.21%.

In the case of `O=C(O)c1cccc(Nc2ccc([N+](=O)[O-])c3nonc23)c1`, the inhibition is 2.67%.

In the case of `COc1cccc(Nc2c([N+](=O)[O-])cncc2[N+](=O)[O-])c1`, the inhibition is 65.1%.

Turning to `O=C(COC(=O)CSc1ccc(F)cc1)NCc1ccco1`, the inhibition was -1.1%.

With `O=C(O)c1cccc(S(=O)(=O)Nc2cccc3ccccc23)c1`, the inhibition was 20.9%.

Consider `NC(N)=NN=C1c2ccccc2-c2ccccc21`, for which the inhibition is 6.09%.

On to `CCN(CC)CCOc1ccc2c(c1)C(=NO)c1cc(OCCN(CC)CC)ccc1-2`, for which the inhibition was 9.59%.

On to `O=C(Cc1cccc(NC(=O)C2CCN(C(=O)C3CCCC3)CC2)c1)Nc1cccc(C(=O)N2CCCC2)c1`, for which the inhibition was -2.63%.

In the case of `CC(=O)Nc1ccc(NS(=O)(=O)c2ccc(-c3cnc(C4CC4)o3)cc2)cc1`, the inhibition was -1.71%.

In the case of `COc1ccc(Cl)cc1S(=O)(=O)N(C)CC(=O)N1CCCC1`, the inhibition was 7.61%.

In the case of `CCOC(=O)c1ccc(NC(=O)COc2coc(CN3CCc4ccccc43)cc2=O)cc1`, the inhibition was 34.3%.

Regarding `Cc1ccc(C)c(NC(=O)COc2coc(CN3CCc4ccccc43)cc2=O)c1`, the inhibition was 47.8%.

Take `COc1ccc(OC)c(NC(=O)Cn2cc(C#N)c3ccccc32)c1`: the inhibition is -1.64%.

Take `Cc1ccc(S(=O)(=O)NC(=O)COc2ccccc2C)c(C)c1`: the inhibition was 0.6%.

On to `O=C(CCC1CCCCC1)NC1=NCCS1`, for which the inhibition was -6.25%.

Regarding `c1ccc(N/N=C2\CCCc3ccccc32)nc1`, the inhibition was 9.09%.

On to `Cc1cc(NC2CCCCC2)nc2ccccc12`, for which the inhibition was 10%.

For `O=C(NNC(=O)C1CCN(C(=O)Nc2ccccc2)CC1)c1ccc([N+](=O)[O-])cc1`, the inhibition was -0.74%.

With `COc1cc(NC(=O)NNC(=O)c2cc3occc3n2C)cc(OC)c1OC`, the inhibition was -1.55%.

Take `Cc1ccc(CS(=O)(=O)c2ncc(Cl)c(C(=O)Nc3ccc(OC(F)F)cc3)n2)cc1`: the inhibition is 1.02%.

Turning to `O=C(Nc1ccc(OC(F)F)cc1)c1ncc(Cl)c(Cl)c1Cl`, the inhibition is 3.27%.

As to `CCCCN(C(=O)c1c(CC)noc1C)c1c(N)n(CCCC)c(=O)[nH]c1=O`, the inhibition was -5.14%.

Take `COc1cccc(CNC(=O)c2nnn(CC(=O)Nc3ccc4c(c3)OCO4)c2N)c1`: the inhibition was -1.11%.

In the case of `CCOC(=O)c1ccc(Oc2nc(N(C)C)nc(N(C)C)n2)cc1`, the inhibition was 17%.

With `CCOC(=O)c1ccc(Oc2nc(OC)nc(N(C)C)n2)cc1`, the inhibition was 4.44%.

Turning to `CCc1nnc(N/N=C/c2ccccc2F)n1N`, the inhibition is 31.3%.

Turning to `CCc1nnc(N/N=C/c2cc(Br)c(O)cc2O)n1N`, the inhibition was 0.32%.

Take `CCN(CCn1cccn1)Cc1nc(-c2ccc(C(=O)OC)cc2)no1`: the inhibition was 24%.

As to `COC(=O)c1ccc(-c2noc(CN(Cc3ccncc3)CC3CCCO3)n2)cc1` (stereo unspecified), the inhibition is 41.2%.

Take `O=C(CSc1nnnn1C1CCCC1)N1CCOCC1`: the inhibition is -0.48%.

On to `COc1ccc(NC(=O)CCN2CCN(S(=O)(=O)c3cc(Cl)ccc3Cl)CC2)cc1`, for which the inhibition is -9.19%.

Regarding `Fc1ccccc1Oc1nc(-c2ccncc2)nc2ccccc12`, the inhibition was 4.31%.

Regarding `O=C(N/N=C/c1c(O)n(Cc2ccccc2)c(=O)[nH]c1=O)c1ccccc1O`, the inhibition is 14.7%.

In the case of `CC(=O)Nc1nc2ccccc2[nH]1`, the inhibition is -2.83%.

In the case of `O=C(Nc1nc2ccccc2[nH]1)C1CC1`, the inhibition was -4.47%.

In the case of `O=C1CC(=O)N(c2ccccc2)c2ccccc21`, the inhibition was 8.88%.

With `O=C1CCCCC(=O)N(c2ccccc2)c2ccccc21`, the inhibition is 4.12%.

Regarding `COC(=O)c1ccsc1NC(=O)CCS(=O)(=O)c1ccc(Cl)cc1`, the inhibition is -2.4%.

Take `CCCCNC(=O)CSc1nc2c(sc(=S)n2-c2cc(Cl)ccc2OC)c(=O)[nH]1`: the inhibition was 2.82%.

For the compound `CCOc1ccc(OCCC(=O)OCC(=O)Nc2ccc(N3CCOCC3)cc2)cc1`, the inhibition was 8.74%.

For `C=CCNCc1ccccc1[N+](=O)[O-]`, the inhibition is 15%.

Turning to `Cc1c(C#N)c2ncnc(-c3ccccc3)c2n1-c1ccccc1`, the inhibition was -23.1%.

In the case of `COc1cccc2c1-c1c(O)cccc1C2=O`, the inhibition is 6.4%.

As for `COC(=O)c1cc(C#N)c(=O)[nH]c1C`, the inhibition was 4.68%.

As for `O=C(CSc1c(Cl)cccc1Cl)N1CCC(c2nc3ccccc3s2)CC1`, the inhibition is 6.33%.

On to `O=C(CSc1ccc(F)cc1)N1CCC(c2nc3ccccc3s2)CC1`, for which the inhibition was 3.87%.

`CN1CCC(OC(=O)COc2ccccc2)CC1`: the inhibition was -3.85%.

For `Cc1ccc2c(c1)N(C(=O)CCC(=O)N1CCOCC1)CCO2`, the inhibition is -0.82%.

Turning to `O=S(=O)(c1cccs1)n1cccn1`, the inhibition was 0.03%.

As to `O=S(=O)(Nc1ccccn1)c1cccs1`, the inhibition was -1.52%.

Turning to `Cc1nc2ccc(NC(=O)c3ccc(S(=O)(=O)N(C)C)cc3)cc2s1`, the inhibition was 3.86%.

`COc1ccccc1N(C)S(=O)(=O)c1ccc(C(=O)Nc2ccncc2)cc1`: the inhibition is 6.47%.

Consider `COc1ccc(N2CCN(S(=O)(=O)CCNC(=O)/C=C/c3ccccc3)CC2)cc1`, for which the inhibition is 7.56%.

`O=C(COC(=O)C1CC2CCCC(C1)C2=O)NNC(=O)c1ccccc1Br` (stereo unspecified): the inhibition is -3.73%.

Consider `O=C(COC(=O)C1CC2CCCC(C1)C2=O)NC(=O)c1ccccc1` (stereo unspecified), for which the inhibition is -2.77%.

Regarding `Cc1nn(CC(O)c2ccccc2)c(C)c1Br` (stereo unspecified), the inhibition was -6.52%.

On to `CCC(=O)Nc1nc2ccccc2n1CCN(C)C`, for which the inhibition is -8.02%.

As to `CCn1c(NC(C)=O)nc2ccccc21`, the inhibition is 31.6%.

In the case of `CCCn1c(NC(=O)c2ccccc2)nc2ccccc21`, the inhibition is -7.04%.

Regarding `O=C(Nc1nc2ccccc2n1Cc1ccc(Cl)cc1)c1ccco1`, the inhibition was 50.9%.

For the compound `O=C(CSCc1ccc(Cl)cc1)Nc1ccc(S(=O)(=O)N2CCCCCC2)cc1`, the inhibition is 1.03%.

As for `CC1CCCC(NC(=O)CSc2nncs2)C1C` (stereo unspecified), the inhibition is -10.3%.

For the compound `CCC(=O)c1ccc(OCC(=O)Nc2nc(-c3cccnc3)cs2)cc1`, the inhibition was 24.3%.

As to `COC1=CC2[C@@H]3Cc4ccc(OC)c(O)c4[C@]2(CCN3C)CC1=O` (stereo partly specified), the inhibition is 6.39%.

For the compound `CC(C)=CCC/C(C)=C/CNC(=O)CC1C[C@H](C(=O)N2CCCCC2)[C@@]2(C)c3[nH]c4ccccc4c3CCN2C1=O` (stereo partly specified), the inhibition was -1.03%.

Consider `Cc1cccc(NC(=O)C2Cc3ccccc3O/C2=N\O)c1` (stereo unspecified), for which the inhibition was 0.7%.

For the compound `CC(C)C(=O)N[C@H]1CCC2C3CC=C4C[C@@H](O)CC[C@]4(C)C3CC[C@@]21C` (stereo partly specified), the inhibition was 4.73%.

Consider `CN(C)CCN[C@H]1CCC2C3CC=C4C[C@@H](O)CC[C@]4(C)C3CC[C@@]21C` (stereo partly specified), for which the inhibition is 1.3%.

As for `CCCCn1c(N)c(N(CC(C)C)C(=O)CCCc2nc3ccccc3c(=O)[nH]2)c(=O)[nH]c1=O`, the inhibition is 0.43%.

On to `Cc1cc(NC(=O)CCC(=O)N(CC(=O)NC2CCCC2)c2ccc3c(c2)OCCO3)no1`, for which the inhibition was -6.7%.

For `CCC(=O)Nc1c2c(nn1-c1ccc(OC)cc1)CSC2`, the inhibition is 1.36%.

For `COc1ccc(-n2nc3c(c2NC(=O)CCCl)CSC3)cc1`, the inhibition was 5.23%.

`CC(=O)n1cc(CO)c2ccccc21`: the inhibition was -8.42%.

As for `CC(=O)N(c1ccc(Cl)cc1)c1cn(C(C)=O)c2ccccc12`, the inhibition was 8.81%.

With `COc1ccccc1N1CCN(C(=O)CCCn2nc(C)c([N+](=O)[O-])c2C)CC1`, the inhibition was 2.97%.

As to `CCOc1ccc(C(=O)Nn2cnnc2)cc1`, the inhibition was 7.03%.

Turning to `O=C(N/N=C/c1sc(=O)[nH]c1-[n+]1ccccc1)c1ccccc1[O-]`, the inhibition was -8.63%.

For the compound `CCOc1ccc(N2CC(=O)N(c3ccc(OCC)cc3)CC2=O)cc1`, the inhibition is -4.6%.

For `CCOc1ccc(N2C(=O)CNC2=S)cc1`, the inhibition is 0.76%.

With `O=C(COc1ccc(Br)cc1)c1ccc2c(c1)CCCC2`, the inhibition was 2.77%.

Consider `COc1cc(CN2CCC(n3nccc3NC(=O)c3ccccc3OC)CC2)ccc1F`, for which the inhibition is 7.24%.

With `COc1cc(NC(=O)CN2CCN(c3ccccc3O)CC2)c(C)cc1[N+](=O)[O-]`, the inhibition was -10.9%.

Turning to `Cc1ccc(COc2ccsc2-c2n[nH]c(=S)n2C)cc1`, the inhibition is -10.5%.

Turning to `CN(C)C(=O)CSc1nc2ccc(C(=O)c3ccccc3)cc2[nH]1`, the inhibition was 1.68%.
